Six1-Eya2 inh – Six1/Eya2 interaction inhibition | Q15475+O00167 | AID 651725 | activity change, % (no concentration beside the values) | actives 0.56% (n = 360,000) | AlphaScreen GST-Six1/His-Eya2 binding, biochemical; stronger effect = lower value; in the data active = activity change below about -65%; inconclusive = mostly about -30% to -63%
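GST-Six1 + His-Eya2 (5X stock: 250/500 nM); Tris pH 8.0, 300 mM NaCl, 0.05% BSA, 0.02% Tween 20; GSH donor/Ni acceptor beads; 1 h 37 °C dark; AlphaScreen readout.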
CtBP-E1A inh – blocks the CtBP interaction with E1A; AlphaScreen GST-E1A/His-CtBP binding, 1536-well; stronger effect = lower value; activity change, % (test concentration not listed); actives 0.49% (n = 340,000); AID 651724; in the data active = activity change below about -65%; inconclusive = mostly about -30% to -63%
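Homogeneous bead-based format: GST-tagged E1A captured on glutathione donor beads, His-tagged CtBP on nickel acceptor beads; compounds precede bead addition by 2 h at 37 °C.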
RORg inh – blocks mouse ROR gamma transcriptional activity; P51450; Potency, µM (highest dose often 53.6 µM), usual class: inhibitors; actives 5.4% (n = 310,000); Drosophila S2 Gal4-RORgamma UAS-luciferase reporter, 20 h; AID 2551; also: nearly all actives have a fitted effect of over 60% in size
Target sequence (P51450 whole entry, looked up, the tested form may be a part): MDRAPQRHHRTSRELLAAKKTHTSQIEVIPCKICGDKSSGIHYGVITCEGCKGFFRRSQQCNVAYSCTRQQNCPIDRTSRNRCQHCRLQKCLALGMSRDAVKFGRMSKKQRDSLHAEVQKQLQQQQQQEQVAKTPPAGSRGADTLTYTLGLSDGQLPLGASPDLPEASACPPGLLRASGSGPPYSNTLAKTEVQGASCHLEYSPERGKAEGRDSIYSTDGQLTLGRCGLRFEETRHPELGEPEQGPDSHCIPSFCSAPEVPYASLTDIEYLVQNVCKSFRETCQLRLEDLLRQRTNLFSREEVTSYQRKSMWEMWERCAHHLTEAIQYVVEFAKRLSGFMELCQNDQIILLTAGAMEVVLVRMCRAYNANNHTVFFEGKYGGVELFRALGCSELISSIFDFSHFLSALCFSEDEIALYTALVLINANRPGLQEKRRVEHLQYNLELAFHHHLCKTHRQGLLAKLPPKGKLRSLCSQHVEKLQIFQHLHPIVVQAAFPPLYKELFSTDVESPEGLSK
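Luminescence from a UAS-regulated Photinus luciferase reporter in stably transfected Drosophila Schneider cells is measured; decreased signal marks ROR gamma inhibition. Fusion expression is induced by 700 uM copper sulfate for 20 hr.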
PKM2 act – PKM2 (human) enzyme activation; purified PKM2, Kinase-Glo ATP luminescence, activation; response scale: 0% is enzyme alone, no compound; Potency, µM (titrated, usually from 57.5 µM), actives largely listed as activators; P14618; actives 0.34% (n = 260,000); also: nearly all actives have a fitted effect of over 55% in size
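ATP formation by purified human PK-M2, quantified via coupled luciferase luminescence after 1 h at room temperature with 0.1 mM ADP and 0.5 mM PEP final.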
VP16 counter – Gal4-VP16 reporter inhibition counter-screen; actives 3.5% (n = 310,000); Drosophila S2 Gal4-VP16 UAS-luciferase, luminescence, 20 h; AID 2546; Potency, µM (highest dose often 53.6 µM), actives largely listed as inhibitors;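 also: Gal4-VP16 expression switched on by copper sulfate through the metallothionein promoter; nearly all actives have a fitted effect of over 50% in size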
Of the large screens only hits and unclear results are named; the others gave an inactive call; ! = not confirmed by another sample. This is a sample that favours compounds with a hit; in the whole collection about 5.6% have one here. Unless noted, calls follow the shape of the dose curve; as a rule, active = well fitted curve in the direction sought with a large enough effect; inconclusive = small, poorly fitted or top-dose-only effect, or another doubt; inactive = no such curve, though single readings can be large; an effect the other way counts as inactive or inconclusive.

O=C(Nc1ccccc1)C1=C(O)CC(c2ccc(Cl)cc2)N2CCN=C12 (stereo unspecified)	RORg inh inconclusive, PKM2 act 18µM
O=C1CCN(CCc2ccccc2)CCN1C(CSc1ccc(Br)cc1)c1ccccc1 (stereo unspecified)	none (no result: Six1-Eya2 inh, CtBP-E1A inh, PKM2 act)
C(=N\Nc1nc(-c2ccccc2)cs1)/c1ccco1	RORg inh inconclusive, VP16 counter inconclusive
O=C(CCS(=O)(=O)c1ccccc1Cl)NC1CCCCCC1	none (no result: RORg inh, PKM2 act, VP16 counter)
CCCCS/C(N)=N/N=C/c1ccccc1O	RORg inh 0.63µM, VP16 counter 1.1µM
Cc1ccc(C(C)C)c(OCc2ccc(C(=O)N/N=C/c3cccc(O)c3O)cc2)c1	RORg inh 1µM, VP16 counter 2.5µM
COc1c(-c2ccc(O)c(O)c2)oc2cc(O)cc(O)c2c1=O	RORg inh inconclusive, VP16 counter 11.2µM!
CCOC(=O)C1=C(C(=O)OCC)N(Cc2ccccc2)CCC1=O	none (no result: RORg inh, PKM2 act, VP16 counter)
C=CCc1cccc(CNc2cnc3ccccc3c2)c1O	RORg inh inconclusive, VP16 counter 7.1µM (no result: CtBP-E1A inh)
O=C(N/N=C/c1ccc(Br)cc1)c1ccc(Br)o1	none
Cc1cccc(C(=O)N/N=C/c2ccc[nH]2)c1	RORg inh 7.9µM, VP16 counter 13µM
Cc1c(N2CCCC2)cc2c(c1NC(=O)c1ccccc1Cl)C(C)(C)CC2(C)C	RORg inh inconclusive (no result: CtBP-E1A inh)
S=C(N/N=C/c1ccco1)NC1CC2CCC1C2 (stereo unspecified)	RORg inh 0.562µM, VP16 counter 2.24µM (no result: PKM2 act)
O=C(COc1ccc(F)cc1)c1c(O)cc(O)cc1O	RORg inh 2µM, VP16 counter inconclusive
O=C(Nc1nc(-c2ccccn2)cs1)c1ccc(S(=O)(=O)N2CCCCC2)cc1	RORg inh 1.58µM, VP16 counter 6.31µM (no result: Six1-Eya2 inh, CtBP-E1A inh)
C=C1CC[C@@H]2[C@](C)(CO)[C@H](O)CC[C@@]2(C)[C@@H]1/C=C/C1=CCOC1=O	none (no result: CtBP-E1A inh, PKM2 act)
Cc1cc(C(=O)NNC(=S)NC(=O)/C=C/c2ccccc2Cl)n[nH]1	Six1-Eya2 inh -91, CtBP-E1A inh -99, RORg inh inconclusive, VP16 counter 13µM
CC1CCCCN1S(=O)(=O)c1ccc(C(=O)N2CCOCC2)cc1 (stereo unspecified)	none
Cc1nc2ccccc2n1Cc1ccccc1	VP16 counter inconclusive (no result: CtBP-E1A inh)
Cc1ccc(-n2[nH]c(C)c(C=Nc3ccc4[nH]c(=O)[nH]c4c3)c2=O)cc1	CtBP-E1A inh inconclusive, VP16 counter inconclusive
Cc1[nH]n(-c2ccccc2)c(=O)c1/C=N/N1C(=O)c2cccc3cccc(c23)C1=O	RORg inh 7.1µM, VP16 counter inconclusive
CN(C)/C=C(\C(=O)c1cccc(Cl)c1)c1nnnn1-c1ccccc1	RORg inh 14µM, VP16 counter inconclusive
COC(=O)/C=C/c1ccc(OC(=O)OC)c(OC(=O)OC)c1	VP16 counter inconclusive
C[C@H](NC(=O)c1nc[nH]c1C(=O)N[C@@H](CCCCNC(=O)OC(C)(C)C)C(=O)OC(C)(C)C)c1ccccc1	RORg inh 5.6µM, VP16 counter 11µM
Cc1cccc(C)c1NC(=O)c1c(-c2ccccc2)noc1C	RORg inh 10µM
CN(CC(=O)Nc1ccc(F)cc1)C(=O)COC(=O)c1cc(Br)c(Br)s1	none (no result: CtBP-E1A inh, RORg inh, PKM2 act, VP16 counter)
Cc1cccc(C)c1NC(=S)N(c1ccccc1)C(C)C	none
CCOc1ccc(S(=O)(=O)N(CC)CC(=O)NCc2ccccn2)cc1C	none
COc1ccc(/C=N/NC(=O)c2nnn(-c3nonc3N)c2-c2cccc(OC)c2)cc1	none
Cn1c(=S)[nH]c2sc3c(c2c1=O)CCC(C(C)(C)C)C3 (stereo unspecified)	RORg inh 0.32µM, VP16 counter 1µM (no result: Six1-Eya2 inh, CtBP-E1A inh, PKM2 act)
Cc1cc(/C=N/NC(=O)c2cccs2)c(C)n1-c1ccccc1	RORg inh inconclusive, VP16 counter inconclusive
COc1ccc(S(=O)(=O)N2CCCN(CC(=O)Nc3ccc(OC)c(Cl)c3)CC2)cc1	RORg inh inconclusive, PKM2 act 20µM
COc1cc(C(=O)NCC(=O)NCC(c2ccco2)N2CCCCC2)cc(OC)c1OC (stereo unspecified)	none (no result: RORg inh, PKM2 act, VP16 counter)
O=C(Nc1cccc(Cl)c1)NC1CC2CCC1C2 (stereo unspecified)	RORg inh inconclusive
COC(=O)C1=C(C)Nc2nc3ccccc3n2C1c1cc(OC)c(OC)c(OC)c1 (stereo unspecified)	RORg inh 13µM
O=C(CSC1=NNC(c2ccccn2)S1)Nc1ccccc1 (stereo unspecified)	Six1-Eya2 inh -93.9, CtBP-E1A inh -94.0, RORg inh 1µM, VP16 counter 2.51µM
[O-][n+]1c2c(nc3c1-c1ccccc1C3O)CCCC2 (stereo unspecified)	none (no result: Six1-Eya2 inh, CtBP-E1A inh)
C=CCOC(=O)CSCC(NC(=O)OC(C)(C)C)C(=O)OCC (stereo unspecified)	RORg inh 8.9µM, VP16 counter 11µM
Cc1cccc(CCNC(=O)c2cccc(N3CCCC3=O)c2)c1	RORg inh 10µM (no result: CtBP-E1A inh, PKM2 act)
CCOC(=O)c1ccc(OCC(=O)c2ccc(O)cc2O)cc1	RORg inh 0.25µM, VP16 counter 1.1µM
O=c1cc(-c2ccccc2)oc2ccc(Cl)cc12	none (no result: RORg inh, PKM2 act, VP16 counter)
CC1S/C(=N/N=C/c2cccc([N+](=O)[O-])c2)NC1=O (stereo unspecified)	none (no result: CtBP-E1A inh)
O=S(=O)(Nc1ccc(O)c(Sc2nc3ccccc3s2)c1)c1cccc2ccccc12	RORg inh inconclusive, VP16 counter 7.9µM
CCN(C(=O)CSc1ccc2ccccc2n1)C1CCCCC1	none (no result: RORg inh, PKM2 act, VP16 counter)
Cc1ccc(S(=O)(=O)N2CC(=O)N3CCN(CCN)C3C2)cc1 (stereo unspecified)	none (no result: RORg inh, PKM2 act, VP16 counter)
Fc1ccc(-c2n[nH]c(=S)n2Cc2ccccc2)cc1	RORg inh 2.8µM, VP16 counter 11µM (no result: PKM2 act)
S=C(NCCCc1ccccc1)NCc1ccccc1	RORg inh 6.3µM, VP16 counter 11µM
O=C(CNC(=S)NC(=O)C1CCCCC1)c1ccccc1	RORg inh 7.9µM, VP16 counter inconclusive
CCN(CC)S(=O)(=O)c1ccc2c(c1)nc(SCc1nc3ccsc3c(=O)[nH]1)n2CC	PKM2 act 13µM
Cc1ccc(C(=O)N2C(CC(=O)Nc3ccc(Cl)cc3)C(=O)NC3CCCCC32)cc1 (stereo unspecified)	none
O=[N+]([O-])c1ccc(NCCNS(=O)(=O)c2ccccc2)c(C(F)(F)F)c1	RORg inh inconclusive, PKM2 act 28µM
C=CCc1cccc(/C=N/NC(=O)CCCNc2ccc(C)cc2)c1O	Six1-Eya2 inh inconclusive, CtBP-E1A inh inconclusive, RORg inh 1µM, VP16 counter 2µM
CCOC(=O)c1sc(NC(=O)c2cc3ccccc3o2)nc1C	RORg inh 4µM, VP16 counter inconclusive
Cc1cc(Nc2ncc(Cl)cc2Cl)n[nH]1	RORg inh 11.2µM
Cc1cccc(NC(=O)CCNS(=O)(=O)c2ccc3[nH]c(=O)oc3c2)c1	none (no result: CtBP-E1A inh, PKM2 act)
CC(/C=N/NC(=O)c1ccncc1)=C\c1ccc(C(C)C)cc1	none
O=C(O)c1cccc(S(=O)(=O)Nc2ccc3c(c2)CCC3)c1	RORg inh inconclusive, VP16 counter 10µM
CCCCCCCC/C=C\CCCCCCCC(=O)NCCc1ccc(O)c(O)c1	RORg inh inconclusive, VP16 counter 18µM! (no result: PKM2 act)
S=C(Nc1cccc(Cl)c1)N1CCN(Cc2ccccc2)CC1	RORg inh 10µM, VP16 counter inconclusive
COc1ccccc1NC1=C(Cl)C(=O)OC1OC(=O)c1ccco1 (stereo unspecified)	RORg inh inconclusive

Compound activity: PubChem BioAssay, National Center for Advancing Translational Sciences (NCATS)
